The campaign covered roughly 220,000 compounds. About 8,200 (3.7%) were called active. The sample holds actives, similar compounds and a random draw of the others, so the mix is not that of the screen.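 The calls were made as follows: active = compounds that reduced the stress-induced luciferase reporter signal by more than about 70% of percent inhibition (limit read from the data); inactive = the rest.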
Experiment: inhibitors of CHOP promoter induction, primary screen, cell-based, unfolded protein response, luciferase reporter (AID 2732);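 also: 0% = tunicamycin plus vehicle and 100% = wells without tunicamycin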
Conditions: CHO-K1 CHOP-promoter luciferase, tunicamycin-induced, 15-18 h; at 10 µM; active compounds read high

SMILES | inhibition
COc1cc(/C=N\Nc2nc(-c3cccs3)c(NC(C)=O)s2)ccc1O | -7.52% (inactive)
Cc1ccc(-n2[nH]c(C)c(/C=N/N3C(=O)c4cccc5cccc(c45)C3=O)c2=O)cc1 | 36.5% (inactive)
CC(=O)/C(=N\Nc1ccc(Cl)cc1Cl)Sc1cccc2cccnc12 | 93.6% (active)
O=C(NCCN1CCOCC1)c1ccc2c(c1)N(Cc1ccc(Cl)cc1)CCS2 | 15% (inactive)
Cc1ccc(-c2nn(-c3ccccc3)cc2/C=N/NC(=O)c2ccc3c(c2)OCO3)cc1 | 22.2% (inactive)
CN1C(=O)/C(=C/c2ccc(C(=O)NC3CCCC3)cc2)Oc2ccccc21 | 101% (active)
COc1ccc(S(=O)(=O)N2CCCC2)c(C)c1C | 31.7% (inactive)
N=c1n(Cc2ccc(Cl)cc2)c2ccccc2n1CC(O)c1ccco1 (stereo unspecified) | 86.2% (active)
COc1ccc(Cl)cc1S(=O)(=O)N1CCC(O)(c2ccc(Cl)cc2)CC1 | 19.7% (inactive)
CS(=O)(=O)c1sc(C(=O)NC(=S)Nc2ccc(OC(F)(F)F)cc2)c2c1C=CCC2 | -21.9% (inactive)
COc1cc(C2CC(=O)c3cnc(NC(C)=O)nc3C2)cc(OC)c1OC (stereo unspecified) | 30.2% (inactive)
CC(=O)NC(C)c1nc2ccccc2n1Cc1ccccc1F (stereo unspecified) | -2.56% (inactive)
CC(=O)Nc1ccc(/C=N/Nc2ccc(C(=O)c3c(C)cc4ccccn34)cc2[N+](=O)[O-])cc1 | 17.2% (inactive)
CC1CCCN(Cc2nc3c(c(=O)n(C)c(=O)n3C)n2CC(=O)c2ccccc2)C1 (stereo unspecified) | 3.62% (inactive)
Nc1nonc1-c1nc2ccccc2n1Cc1ccc(F)cc1 | 84.3% (active)
CC(C)c1ccc(N2CCN(C(=O)c3ccccc3NC(=O)/C=C(\C(=O)O)c3ccccc3)CC2)cc1 | 110% (active)
Cc1ccc(NC(=O)CSc2nnc(COc3ccccc3C)o2)cc1 | 39.4% (inactive)
COc1ccc(NC(=O)COC(=O)CNC(=O)C2CCCCC2)cc1 | 9.71% (inactive)
Oc1ccc(/C=N/N(Cc2ccccc2)c2ccccc2)cc1 | 97.5% (active)
Cn1c(=N)n(CC(O)c2ccccc2)c2ccccc21 (stereo unspecified) | 14.2% (inactive)
CSc1nc(-c2ccccc2)nc(C(Cl)Cl)n1 | 102% (active)
Cc1ccc(-n2ncc3c(N4CCN(c5ccc(F)cc5)CC4)ncnc32)c(C)c1 | 83.8% (active)
CC(/C=C/c1ccccc1)=N\NC(=O)C1CC1(C)c1ccccc1 (stereo unspecified) | 43.4% (inactive)
CCCCN1Cc2c(nc3cc(-c4ccccc4)[nH]n3c2=O)C1=O | -7.2% (inactive)

SMILES | inhibition
C#CCOCCOCCOCCNc1nc(N2CCN(C(=O)[C@H](CCC(=O)O)n3cc(C(N)CO)nn3)CC2)nc(N2CCN(C(=O)[C@H](CCCCN)n3cc(C(N)[C@H](C)CC)nn3)CC2)n1 (stereo partly specified) | -9.04% (inactive)
CCCC(=O)NC(Nc1ccccc1OC)C(Cl)(Cl)Cl (stereo unspecified) | 21.3% (inactive)
O=C(NNC(=S)Nc1ccc(F)cc1)[C@H]1C[C@@H]1c1ccccc1 | 5.39% (inactive)
O=C(CSc1ccc(/C=N/NC(=O)c2cccc(F)c2)o1)Nc1ccccc1 | -10.9% (inactive)
CCOC(=O)c1ccc(N=C2SC(C(=O)NC)CC(=O)N2CCc2ccccc2)cc1 (stereo unspecified) | -10.9% (inactive)
CCOC(=O)c1c(NC(=O)C2CCN(S(=O)(=O)c3ccc(Cl)cc3)CC2)sc2c1CCCC2 | 15.6% (inactive)
COCCNc1nc(-c2ccccc2)nc2c1oc1ccccc12 | 37.1% (inactive)
Cc1cc2cc3c(cc2nc1SCC(=O)Nc1c(C)cccc1C)CCC3 | 79.2% (active)
O=S(=O)(c1ccc(Br)cc1)c1nc(-c2ccccc2)oc1NCc1cccnc1 | 72.4% (active)
CCSc1nc(C)nc2c1oc1ccccc12 | 97.9% (active)
CCCc1nc(NCc2ccc3c(c2)OCO3)c2nnn(Cc3ccccc3Cl)c2n1 | 70.4% (active)
COC(=O)c1c(C)oc(C)c1S(=O)(=O)Nc1ccc(C(C)C)cc1 | 8.63% (inactive)
Cn1cnc(S(=O)(=O)Nc2ccc3c(c2)OCCO3)c1 | 26.2% (inactive)
Cc1ccc(S(=O)(=O)N2CCN(S(=O)(=O)N3CCOCC3)CC2)cc1 | -15% (inactive)
CCCc1cc(-c2nc(-c3ccc(C)cc3)cs2)ccn1 | 39.6% (inactive)
CC1(C)Oc2ccc3ccc(=O)oc3c2/C(=C/NCCO)C1=O | 7.95% (inactive)
O=C(Cc1ccccc1)NNC1CC(=O)N(c2ccc(Br)cc2)C1=O (stereo unspecified) | 17% (inactive)
Oc1ccc(-c2nnc(Nc3ccccc3)c3ccccc23)cc1 | 34.9% (inactive)
O=C(CCCCCN1C(=O)c2cccc3cccc(c23)C1=O)NCc1ccco1 | 7.37% (inactive)
O=C(CS(=O)(=O)c1ccc(C(F)(F)F)cn1)NNC(=O)c1ccccc1 | 3.02% (inactive)
CCOC(=O)C1=C(O)CSC1=Nc1cccc(Cl)c1 | 12.7% (inactive)
Cc1cc(C)cc(OCc2nnc(SCC(=O)OC3CCCCC3)o2)c1 | 25.7% (inactive)
O=C(Cc1nc2ccccc2[nH]c1=O)c1ccc(Cl)cc1 | -13.2% (inactive)
O=C(Cc1ccccc1)N1N=C(c2ccncc2)CC1(O)C(F)(F)F (stereo unspecified) | 4.37% (inactive)

SMILES | inhibition
COc1ccc(-n2c(=S)[nH]c3sc4c(c3c2=O)CCc2ccccc2-4)cc1 | -20.5% (inactive)
CCCN(CCC)CC(O)COc1ccccc1C(=O)Nc1ccccc1 (stereo unspecified) | 16.4% (inactive)
COc1ccc(-c2noc(-c3ccc(C)cc3)n2)cc1 | 20.8% (inactive)
CCCN(CC1COc2ccccc2O1)C(=S)Nc1ccc(C)cc1 (stereo unspecified) | 28.3% (inactive)
Cn1c(=NC(=O)c2ccc3c(c2)OCCO3)sc2cc(S(C)(=O)=O)ccc21 | 91.9% (active)
CC(C)c1nc(SCC(=O)NC(=O)NC(C)(C)C)n[nH]1 | 18.7% (inactive)
S=c1nc2ccccc2c2nc(-c3cccnc3)[nH]n12 | -22.9% (inactive)
O=C(Nc1ccccc1)/C(=C/c1ccc([N+](=O)[O-])cc1)NC(=O)c1ccccc1 | 51.8% (inactive)
COC(=O)c1cc(C(=O)CSc2nc(C)cc(C)n2)ccc1O | 5.39% (inactive)
O=C(O)CC1=C(Nc2ccccc2)C(=O)N(c2ccccc2)C1c1ccc(Cl)cc1 (stereo unspecified) | 8.1% (inactive)
CCOc1ccc2nc(SC(CC)C(=O)Nc3cc(C)on3)sc2c1 (stereo unspecified) | 27.5% (inactive)
Cn1c(SCC(=O)N2CCOCC2)nnc1-c1ccc2ncccc2c1 | -14.7% (inactive)
COc1ccc(NC(=O)Nc2ccc3nsnc3c2)cc1 | 4.53% (inactive)
Oc1ccc(/C=N/Nc2nc(-c3ccccc3F)nc3ccccc23)c(O)c1 | 57.6% (inactive)
Cc1cc(C(=O)Cn2cnc3cc([N+](=O)[O-])ccc3c2=O)c(C)n1CC1CCCO1 (stereo unspecified) | -28% (inactive)
C/C(=N\OC(=O)c1ccccc1)c1c(C)nc2cc(C)ccn12 | 15.7% (inactive)
Cc1sc2nc(COC(=O)C(NC(=O)c3ccc(Cl)cc3Cl)C(C)C)[nH]c(=O)c2c1C (stereo unspecified) | 95.4% (active)
Cc1ccc(/C=N/NC(=S)Nc2cccc(S(=O)(=O)N(C)C)c2)o1 | 36% (inactive)
CCOc1ccc2nc(/N=C/c3nc(-c4ccccc4)oc3O)sc2c1 | 73.9% (active)
O=c1ccn(Cc2ccccc2Cl)cc1 | 68.6% (inactive)
CC(C)C(=O)N1CCN(c2nc(-c3ccccc3)c3c(c2C#N)CC(C)(C)OC3)CC1 | 26.8% (inactive)
COc1cccc(CN(C)CC(=O)Nc2sc3c(c2C#N)CCC3)c1 | 3.74% (inactive)
O=C(CSc1nnc(-c2ccccn2)n1-c1ccccc1)Nc1ccc2c(c1)OCO2 | 14.5% (inactive)
CC(=O)N1CCN(C(=O)Nc2cccc(C(F)(F)F)c2)CC1 | 26.5% (inactive)

SMILES | inhibition
O=C(O)c1ccccc1C(=O)Nc1ccccc1[N+](=O)[O-] | -7.32% (inactive)
COc1ccc(Nc2cc(Cl)ccc2C(=O)O)cn1 | 9.7% (inactive)
CCN(CC)CCn1cnc2c1c(=O)n(CCOC(=O)c1cc(OC)c(OC)c(OC)c1)c(=O)n2C | -3.64% (inactive)
Cc1ccc(NC(=O)c2c(NC(=O)CCC(=O)O)sc3c2CCCCC3)cc1 | 5.76% (inactive)
Cn1c(=N)n(CC(O)c2cccs2)c2ccccc21 (stereo unspecified) | 14.4% (inactive)
O=C(O)COCC(=O)NCc1csc2ccc(Cl)cc12 | 1.58% (inactive)
CCCCc1nc(NCc2ccccc2)c(C#N)c2c1CCCC2 | 54.3% (inactive)
C=CCn1c(C)cc(C2=NNC(=NCC)SC2)c1C | 105% (active)
O=C(COC(=O)c1ccc(F)cc1)Nc1nc2ccc([N+](=O)[O-])cc2s1 | 7.2% (inactive)
Cc1cccc(NC(=O)c2sc(-c3ccccc3)nc2-c2ccc([N+](=O)[O-])cc2)c1 | 31.6% (inactive)
COc1ccc(Br)c2c1C(=O)CC2 | 10.2% (inactive)
Cc1ccc(NC(=O)c2nc[nH]c2C(=O)N[C@@H](CCCCNC(=O)OC(C)(C)C)C(=O)OC(C)(C)C)cc1 | 60.9% (inactive)
Cc1cc(NC(=O)CSc2nc3c(cc2C#N)CCCCC3)no1 | -14.1% (inactive)
O=c1c2ccccc2nc2n1C1(CCCCC1)Cc1ccccc1-2 | -15.6% (inactive)
NS(=O)(=O)c1ccc(NC2=CC(c3ccc(F)cc3)N(c3ccc(S(N)(=O)=O)cc3)C2=O)cc1 (stereo unspecified) | -15.2% (inactive)
N#Cc1ccc(C(=O)Nc2cccc3cccnc23)c(F)c1 | -2.37% (inactive)
O=C(Nc1nnc(CCN2CCCCC2)s1)c1cccc(Cl)c1 | 6.02% (inactive)
COc1cccc(-c2nnc(NC(=O)c3ccc(S(=O)(=O)N(CC(C)C)CC(C)C)cc3)o2)c1 | 108% (active)
c1ccc(C2c3[nH]c4ccccc4c3CCN2Cc2cccn2-c2cccnc2)nc1 (stereo unspecified) | -19.1% (inactive)
COc1cccc(CNCCc2c[nH]c3ccccc23)c1OCc1ccccc1F | 12.6% (inactive)
O=C1CC(Cc2ccc(Cl)cc2)C(=O)N1c1cc(Cl)ccn1 (stereo unspecified) | 7.86% (inactive)
Cc1ccc(/C=N/NC(=O)CSc2ccccn2)o1 | -0.26% (inactive)
CCC1S/C(=N/N=C/c2ccco2)NC1=O (stereo unspecified) | 40.4% (inactive)
O=[N+]([O-])c1ccc(N/N=C2/CCCCC2c2ccccn2)c([N+](=O)[O-])c1 (stereo unspecified) | 80.1% (active)

From PubChem BioAssay AID2732 (Emory University Molecular Libraries Screening Center, 2010)
